We go through 1 sequence from article PMC7862700, “An all-to-all approach to the identification of sequence-specific readers for epigenetic DNA modifications on cytosine”.

Common to all, as to test: DAPPL (digital affinity profiling via proximity ligation, sequencing); 10 mM Tris-HCl pH 7.5, 50 mM NaCl, 1 mM DTT, 4% glycerol, room temperature, 30 min; GST-TFs on glutathione beads, 16-mer random dsDNA library, 0.1% formaldehyde crosslink after washing; high values mean tight binding
In one assay the target is T1, FLI1 (Homo sapiens, UniProt Q01543 1-452).
T1 sequence: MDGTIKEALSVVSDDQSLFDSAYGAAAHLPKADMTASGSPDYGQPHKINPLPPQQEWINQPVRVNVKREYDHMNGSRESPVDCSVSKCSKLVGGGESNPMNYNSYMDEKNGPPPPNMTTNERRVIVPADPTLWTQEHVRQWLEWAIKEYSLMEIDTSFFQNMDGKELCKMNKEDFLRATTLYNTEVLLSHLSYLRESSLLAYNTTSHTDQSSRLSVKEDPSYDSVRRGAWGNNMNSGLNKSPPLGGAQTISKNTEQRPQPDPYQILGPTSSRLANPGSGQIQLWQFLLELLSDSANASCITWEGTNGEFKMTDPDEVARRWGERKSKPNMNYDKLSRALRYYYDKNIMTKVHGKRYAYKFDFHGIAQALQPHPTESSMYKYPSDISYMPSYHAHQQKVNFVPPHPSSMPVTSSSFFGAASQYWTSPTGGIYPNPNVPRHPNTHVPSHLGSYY
Conditions: protein: recombinant; tags: N-terminal GST; dsDNA, one strand shown. In short, it runs like this:
(§1)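 Sequencing on an Illumina NextSeq500 followed washing, crosslinking with 0.1% formaldehyde, proximity ligation (BsaI/T4 ligase, 1 h, 37 °C) and PCR amplification of pools that had been incubated for 30 min at room temperature with 200 nmole of a random double-stranded 16-mer DNA library in Tris/NaCl/DTT/glycerol buffer. Each pool held DNA-barcoded human transcription factors, expressed in yeast as GST fusions and captured on glutathione beads, plus a tag-only sample. Binding signal is a hexamer's read frequency for a factor divided by its frequency in the tag-only sample.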

The next assay addresses T2, ELK1 (Homo sapiens, UniProt P19419 1-428).
T2 sequence: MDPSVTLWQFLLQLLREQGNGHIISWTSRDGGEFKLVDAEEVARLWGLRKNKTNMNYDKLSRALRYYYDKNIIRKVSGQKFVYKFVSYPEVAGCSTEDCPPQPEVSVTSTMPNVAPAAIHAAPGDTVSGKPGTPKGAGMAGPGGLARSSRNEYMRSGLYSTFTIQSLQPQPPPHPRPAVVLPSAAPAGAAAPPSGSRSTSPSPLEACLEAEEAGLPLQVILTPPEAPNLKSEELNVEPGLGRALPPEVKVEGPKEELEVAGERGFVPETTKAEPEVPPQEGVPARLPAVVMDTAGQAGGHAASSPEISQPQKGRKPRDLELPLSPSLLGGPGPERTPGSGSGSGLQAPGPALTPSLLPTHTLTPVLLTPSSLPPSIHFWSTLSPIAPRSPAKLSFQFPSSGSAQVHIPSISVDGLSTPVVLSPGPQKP
The note with it: protein: recombinant; tags: N-terminal GST; dsDNA, one strand shown. In short, it runs like this:
as §1

The target in a further assay is T3, GABPA (Homo sapiens, UniProt Q06546 1-454).
T3 sequence: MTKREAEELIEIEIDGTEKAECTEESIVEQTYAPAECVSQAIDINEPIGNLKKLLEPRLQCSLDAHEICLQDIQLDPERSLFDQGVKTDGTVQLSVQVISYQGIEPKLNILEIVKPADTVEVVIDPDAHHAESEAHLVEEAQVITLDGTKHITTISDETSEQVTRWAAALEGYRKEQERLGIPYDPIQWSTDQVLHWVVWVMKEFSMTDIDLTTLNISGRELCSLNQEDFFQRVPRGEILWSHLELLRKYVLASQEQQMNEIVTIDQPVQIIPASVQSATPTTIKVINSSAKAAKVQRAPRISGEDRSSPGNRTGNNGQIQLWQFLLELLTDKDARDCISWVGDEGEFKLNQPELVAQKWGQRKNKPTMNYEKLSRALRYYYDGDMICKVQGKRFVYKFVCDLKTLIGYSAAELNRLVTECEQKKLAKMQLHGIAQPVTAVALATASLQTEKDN
Conditions: protein: recombinant; tags: N-terminal GST; dsDNA, one strand shown. In short, it runs like this: as §1

The next assay deals with T4, ERG (Homo sapiens, UniProt P11308 1-479).
T4 sequence: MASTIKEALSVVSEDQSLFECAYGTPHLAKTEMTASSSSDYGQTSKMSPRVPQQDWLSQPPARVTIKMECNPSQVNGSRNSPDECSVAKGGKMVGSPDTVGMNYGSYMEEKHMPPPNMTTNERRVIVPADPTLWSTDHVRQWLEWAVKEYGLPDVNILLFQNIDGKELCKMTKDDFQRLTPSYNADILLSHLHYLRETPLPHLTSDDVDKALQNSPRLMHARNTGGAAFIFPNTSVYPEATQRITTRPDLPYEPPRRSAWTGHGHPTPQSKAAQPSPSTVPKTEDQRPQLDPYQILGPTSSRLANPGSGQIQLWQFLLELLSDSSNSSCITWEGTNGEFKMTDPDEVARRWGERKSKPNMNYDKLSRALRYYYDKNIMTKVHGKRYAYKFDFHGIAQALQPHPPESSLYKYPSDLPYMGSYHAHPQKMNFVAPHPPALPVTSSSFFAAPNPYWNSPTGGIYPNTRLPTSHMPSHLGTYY
The note with it: protein: recombinant; tags: N-terminal GST; dsDNA, one strand shown. Put shortly: as §1

A further assay addresses ELF1 (Homo sapiens, UniProt P32519 1-619). The note with it: protein: recombinant; tags: N-terminal GST; dsDNA, one strand shown. In short, it runs like this:
as §1

The target of a further assay is SPI1 (Homo sapiens, UniProt P17947 1-270). Conditions: protein: recombinant; tags: N-terminal GST; dsDNA, one strand shown. Put shortly:
as §1

The target of the next assay is SPIB (Homo sapiens, UniProt Q01892 1-262). The note with it: protein: recombinant; tags: N-terminal GST; dsDNA, one strand shown. Put shortly: as §1
In a further assay the target is T5, FEV (Homo sapiens, UniProt Q99581 1-238).
T5 sequence: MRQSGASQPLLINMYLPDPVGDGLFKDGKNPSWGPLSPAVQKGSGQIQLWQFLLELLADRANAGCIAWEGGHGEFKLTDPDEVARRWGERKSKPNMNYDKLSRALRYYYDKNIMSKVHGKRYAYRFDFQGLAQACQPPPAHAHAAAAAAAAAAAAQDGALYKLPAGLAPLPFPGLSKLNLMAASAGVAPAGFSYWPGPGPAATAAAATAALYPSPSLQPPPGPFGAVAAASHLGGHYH
Conditions: protein: recombinant; tags: N-terminal GST; dsDNA, one strand shown. In short, it runs like this: as §1

The target in another assay is ETV5 (Homo sapiens, UniProt P41161 1-510). Conditions: protein: recombinant; tags: N-terminal GST; dsDNA, one strand shown. In short, it runs like this:
as §1

For a further assay, the target named is HSF1 (Homo sapiens, UniProt Q00613 1-529). The note with it: protein: recombinant; tags: N-terminal GST; chain copies: 3; dsDNA, one strand shown. In short, it runs like this:
as §1

In a further assay the target is T6, SPIC (Homo sapiens, UniProt Q8N5J4 1-248).
T6 sequence: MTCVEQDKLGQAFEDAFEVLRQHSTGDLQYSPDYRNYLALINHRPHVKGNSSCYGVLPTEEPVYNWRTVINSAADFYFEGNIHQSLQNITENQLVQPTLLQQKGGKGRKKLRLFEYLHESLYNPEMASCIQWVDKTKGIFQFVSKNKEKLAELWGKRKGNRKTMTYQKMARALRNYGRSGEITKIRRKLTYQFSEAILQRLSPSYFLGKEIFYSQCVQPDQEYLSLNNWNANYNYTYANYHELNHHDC
Conditions: protein: recombinant; tags: N-terminal GST; dsDNA, one strand shown. Put shortly: as §1

A further assay addresses ELF4 (Homo sapiens, UniProt Q99607 1-663). Conditions: protein: recombinant; tags: N-terminal GST; dsDNA, one strand shown. Put shortly:
as §1

Another assay has as its target T7, ELK4 (Homo sapiens, UniProt P28324-2 1-405).
T7 sequence: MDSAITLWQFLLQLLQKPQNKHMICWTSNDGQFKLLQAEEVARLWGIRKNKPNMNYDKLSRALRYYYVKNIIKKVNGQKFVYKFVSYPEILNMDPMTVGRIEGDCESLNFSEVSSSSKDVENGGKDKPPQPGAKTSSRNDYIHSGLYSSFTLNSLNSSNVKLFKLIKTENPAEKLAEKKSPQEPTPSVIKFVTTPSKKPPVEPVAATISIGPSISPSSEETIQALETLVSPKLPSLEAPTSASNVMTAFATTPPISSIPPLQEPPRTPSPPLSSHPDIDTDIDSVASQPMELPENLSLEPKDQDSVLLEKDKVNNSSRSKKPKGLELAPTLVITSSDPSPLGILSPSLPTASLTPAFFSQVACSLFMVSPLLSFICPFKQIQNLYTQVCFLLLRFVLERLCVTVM
The note with it: protein: recombinant; tags: N-terminal GST; dsDNA, one strand shown. Put shortly: as §1

The target of a further assay is T8, ETV2 (Homo sapiens, UniProt O00321 1-342).
T8 sequence: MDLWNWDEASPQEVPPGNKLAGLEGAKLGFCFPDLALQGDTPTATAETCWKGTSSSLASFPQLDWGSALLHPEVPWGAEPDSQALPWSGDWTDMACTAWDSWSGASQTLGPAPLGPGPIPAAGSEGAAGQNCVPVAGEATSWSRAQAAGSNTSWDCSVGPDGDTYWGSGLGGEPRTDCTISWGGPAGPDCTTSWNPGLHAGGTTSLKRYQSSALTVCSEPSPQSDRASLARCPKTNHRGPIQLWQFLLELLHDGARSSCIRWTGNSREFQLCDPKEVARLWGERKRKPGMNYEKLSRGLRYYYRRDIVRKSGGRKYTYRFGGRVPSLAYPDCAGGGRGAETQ
Conditions: protein: recombinant; tags: N-terminal GST; dsDNA, one strand shown. Put shortly: as §1

A further assay addresses T9, ELF3 (Homo sapiens, UniProt P78545 1-371).
T9 sequence: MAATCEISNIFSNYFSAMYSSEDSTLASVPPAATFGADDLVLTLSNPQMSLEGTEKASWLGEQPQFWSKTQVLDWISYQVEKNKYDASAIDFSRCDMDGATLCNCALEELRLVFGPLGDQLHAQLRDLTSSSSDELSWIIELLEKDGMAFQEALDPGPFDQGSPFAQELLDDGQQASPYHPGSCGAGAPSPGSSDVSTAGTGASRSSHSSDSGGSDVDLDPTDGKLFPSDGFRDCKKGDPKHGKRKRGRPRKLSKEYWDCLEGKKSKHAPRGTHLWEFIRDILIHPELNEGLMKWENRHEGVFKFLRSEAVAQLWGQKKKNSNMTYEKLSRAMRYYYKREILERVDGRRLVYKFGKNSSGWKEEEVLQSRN
The note with it: protein: recombinant; tags: N-terminal GST; dsDNA, one strand shown. In short, it runs like this:
as §1

In a further assay the target is CRX (Homo sapiens, UniProt O43186 1-299). Conditions: protein: recombinant; tags: N-terminal GST; dsDNA, one strand shown. In short, it runs like this:
as §1

The next assay concerns the target ETV1 (Homo sapiens, UniProt P50549 1-477). The note with it: protein: recombinant; tags: N-terminal GST; dsDNA, one strand shown. Put shortly:
as §1

Sequence of SPIB (Q01892 whole entry): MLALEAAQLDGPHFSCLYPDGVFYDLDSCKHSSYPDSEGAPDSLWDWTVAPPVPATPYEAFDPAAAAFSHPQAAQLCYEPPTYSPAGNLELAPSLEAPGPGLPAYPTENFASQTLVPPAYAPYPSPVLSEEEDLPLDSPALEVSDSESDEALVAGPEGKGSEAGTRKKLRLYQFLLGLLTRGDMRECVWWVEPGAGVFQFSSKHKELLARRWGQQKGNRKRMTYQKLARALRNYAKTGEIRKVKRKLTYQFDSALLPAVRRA
Sequence of ETV5 (P41161 whole entry): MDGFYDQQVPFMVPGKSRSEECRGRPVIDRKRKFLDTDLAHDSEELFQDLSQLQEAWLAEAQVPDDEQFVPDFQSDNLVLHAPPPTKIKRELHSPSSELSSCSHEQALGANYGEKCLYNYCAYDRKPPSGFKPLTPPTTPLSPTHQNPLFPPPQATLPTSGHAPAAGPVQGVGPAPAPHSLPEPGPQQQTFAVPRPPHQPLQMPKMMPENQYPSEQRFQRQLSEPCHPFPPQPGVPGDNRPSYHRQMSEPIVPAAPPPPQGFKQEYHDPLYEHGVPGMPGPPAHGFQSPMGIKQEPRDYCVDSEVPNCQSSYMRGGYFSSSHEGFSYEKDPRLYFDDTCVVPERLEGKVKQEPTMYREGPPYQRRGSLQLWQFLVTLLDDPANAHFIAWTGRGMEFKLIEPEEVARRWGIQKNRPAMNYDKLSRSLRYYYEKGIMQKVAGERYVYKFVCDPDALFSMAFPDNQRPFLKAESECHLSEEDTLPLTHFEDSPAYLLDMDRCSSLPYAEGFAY
Sequence of ELF4 (Q99607 whole entry): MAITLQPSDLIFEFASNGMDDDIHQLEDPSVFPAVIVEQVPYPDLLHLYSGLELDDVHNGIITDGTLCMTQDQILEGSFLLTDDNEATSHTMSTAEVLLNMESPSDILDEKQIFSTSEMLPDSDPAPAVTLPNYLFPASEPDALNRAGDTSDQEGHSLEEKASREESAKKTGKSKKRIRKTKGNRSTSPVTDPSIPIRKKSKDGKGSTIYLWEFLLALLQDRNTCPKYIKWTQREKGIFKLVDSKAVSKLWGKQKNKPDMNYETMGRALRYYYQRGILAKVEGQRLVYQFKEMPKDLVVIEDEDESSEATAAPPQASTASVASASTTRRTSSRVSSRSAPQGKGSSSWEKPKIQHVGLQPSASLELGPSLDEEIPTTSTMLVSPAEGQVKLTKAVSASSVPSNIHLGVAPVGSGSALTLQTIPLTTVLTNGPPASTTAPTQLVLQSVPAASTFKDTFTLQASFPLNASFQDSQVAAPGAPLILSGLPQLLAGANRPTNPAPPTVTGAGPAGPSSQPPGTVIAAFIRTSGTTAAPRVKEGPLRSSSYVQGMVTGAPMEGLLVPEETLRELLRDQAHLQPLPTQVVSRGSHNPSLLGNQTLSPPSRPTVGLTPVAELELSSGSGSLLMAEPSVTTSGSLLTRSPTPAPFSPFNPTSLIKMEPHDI
Sequence of ETV1 (P50549 whole entry): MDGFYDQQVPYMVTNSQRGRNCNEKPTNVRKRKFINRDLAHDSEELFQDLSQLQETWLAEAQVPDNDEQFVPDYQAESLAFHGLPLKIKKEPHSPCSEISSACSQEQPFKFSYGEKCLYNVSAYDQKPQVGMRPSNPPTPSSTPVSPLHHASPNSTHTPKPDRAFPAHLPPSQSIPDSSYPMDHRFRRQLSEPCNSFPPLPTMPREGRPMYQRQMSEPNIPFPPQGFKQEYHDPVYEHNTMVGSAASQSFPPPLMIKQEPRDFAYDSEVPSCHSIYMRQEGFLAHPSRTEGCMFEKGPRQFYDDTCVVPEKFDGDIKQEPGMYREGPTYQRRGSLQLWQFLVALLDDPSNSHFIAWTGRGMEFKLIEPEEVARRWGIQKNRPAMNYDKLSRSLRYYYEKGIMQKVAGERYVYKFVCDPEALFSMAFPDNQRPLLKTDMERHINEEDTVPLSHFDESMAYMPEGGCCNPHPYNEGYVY
Sequence of ELF1 (P32519 whole entry): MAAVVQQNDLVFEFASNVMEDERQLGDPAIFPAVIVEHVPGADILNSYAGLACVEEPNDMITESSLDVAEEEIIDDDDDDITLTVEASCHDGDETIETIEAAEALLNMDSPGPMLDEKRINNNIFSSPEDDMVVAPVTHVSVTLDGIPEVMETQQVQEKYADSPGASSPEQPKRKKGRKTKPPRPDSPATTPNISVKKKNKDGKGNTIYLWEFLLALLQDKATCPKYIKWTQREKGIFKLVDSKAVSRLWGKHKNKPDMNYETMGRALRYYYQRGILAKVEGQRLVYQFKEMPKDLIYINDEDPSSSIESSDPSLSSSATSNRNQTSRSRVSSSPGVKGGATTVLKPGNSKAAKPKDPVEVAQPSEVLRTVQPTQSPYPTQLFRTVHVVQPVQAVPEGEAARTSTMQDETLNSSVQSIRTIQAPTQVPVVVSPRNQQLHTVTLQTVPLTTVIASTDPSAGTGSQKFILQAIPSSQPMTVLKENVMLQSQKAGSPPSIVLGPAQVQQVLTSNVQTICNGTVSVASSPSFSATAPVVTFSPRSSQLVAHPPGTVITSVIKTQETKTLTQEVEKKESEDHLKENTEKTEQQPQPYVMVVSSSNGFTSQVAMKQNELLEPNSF
Sequence of HSF1 (Q00613 whole entry): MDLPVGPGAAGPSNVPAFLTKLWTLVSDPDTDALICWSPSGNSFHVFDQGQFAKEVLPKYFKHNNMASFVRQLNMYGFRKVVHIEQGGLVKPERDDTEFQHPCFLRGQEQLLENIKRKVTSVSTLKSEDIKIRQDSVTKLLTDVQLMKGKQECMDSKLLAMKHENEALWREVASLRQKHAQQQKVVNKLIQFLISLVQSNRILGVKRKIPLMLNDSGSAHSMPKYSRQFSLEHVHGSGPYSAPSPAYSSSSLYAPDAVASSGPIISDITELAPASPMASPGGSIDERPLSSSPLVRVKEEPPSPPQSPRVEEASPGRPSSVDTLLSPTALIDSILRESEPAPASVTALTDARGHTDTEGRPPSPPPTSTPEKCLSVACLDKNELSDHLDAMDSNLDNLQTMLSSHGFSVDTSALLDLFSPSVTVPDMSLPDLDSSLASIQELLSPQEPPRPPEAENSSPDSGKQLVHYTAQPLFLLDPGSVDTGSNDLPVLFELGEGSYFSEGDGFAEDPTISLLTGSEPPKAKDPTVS
Sequence of CRX (O43186 whole entry): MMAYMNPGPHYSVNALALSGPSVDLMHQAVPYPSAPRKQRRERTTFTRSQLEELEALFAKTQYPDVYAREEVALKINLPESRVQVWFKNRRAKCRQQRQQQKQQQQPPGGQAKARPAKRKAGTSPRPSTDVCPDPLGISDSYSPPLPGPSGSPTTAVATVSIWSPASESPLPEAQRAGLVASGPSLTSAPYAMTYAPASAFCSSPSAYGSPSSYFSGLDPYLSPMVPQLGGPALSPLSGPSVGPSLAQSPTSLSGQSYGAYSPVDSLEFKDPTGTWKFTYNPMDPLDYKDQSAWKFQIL

On to TTCGGC, for which the binding signal is 1.03 fold enrichment (6-mer frequency, TF over GST control) in the assay with FLI1; 1.14 fold enrichment (6-mer frequency, TF over GST control) with ELK1; 1.22 fold enrichment (6-mer frequency, TF over GST control) with GABPA; 1.08 fold enrichment (6-mer frequency, TF over GST control) with ERG; 1 fold enrichment (6-mer frequency, TF over GST control) with ELF1; 1.04 fold enrichment (6-mer frequency, TF over GST control) with SPI1. Also, the binding signal with SPIB is 1.02 fold enrichment (6-mer frequency, TF over GST control); with FEV it was 1 fold enrichment (6-mer frequency, TF over GST control); with ETV5 it was 1.02 fold enrichment (6-mer frequency, TF over GST control); in the assay with HSF1, 1.05 fold enrichment (6-mer frequency, TF over GST control); in the assay with SPIC, 1.1 fold enrichment (6-mer frequency, TF over GST control); in the assay with ELF4 it was 1.19 fold enrichment (6-mer frequency, TF over GST control). Besides, the binding signal with ELK4 is 1.07 fold enrichment (6-mer frequency, TF over GST control); in the assay with ETV2, 1.22 fold enrichment (6-mer frequency, TF over GST control); with ELF3, 1.07 fold enrichment (6-mer frequency, TF over GST control); in the assay with CRX it was 1.1 fold enrichment (6-mer frequency, TF over GST control); with ETV1, 1.14 fold enrichment (6-mer frequency, TF over GST control).
